Experimental data reported in paper PMC5913336, “True equilibrium measurement of transcription factor-DNA binding affinities using automated polarization microscopy”.

These sequences were tested against T1, Zelda (Drosophila melanogaster, UniProt Q9VWC6 1319-1447) (assay: FP; 33 mM phosphate pH 7.0, 90 mM NaCl, 0.01% Tween 20, 0.1 mM DTT, 0.5% agarose; room temperature). Details: tags: N-GST (pGEX-6P-1, kept); dsDNA, one strand shown.
T1 sequence: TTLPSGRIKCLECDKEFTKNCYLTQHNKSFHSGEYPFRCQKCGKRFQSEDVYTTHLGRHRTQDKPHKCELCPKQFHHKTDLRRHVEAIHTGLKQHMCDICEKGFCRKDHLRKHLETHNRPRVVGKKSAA

Point of comparison: AACTTCAGGTACC, binding signal 1.86 Kd / Kd of best base at the position. Against it:
- AATCTCAGGTACC — lower, 1.8 Kd / Kd of best base at the position
- AATTTAAGGTACC — higher, 17.1 Kd / Kd of best base at the position
- AATTTCAGGGACC — higher, 12.3 Kd / Kd of best base at the position
- CATTTCAGGTACC — lower, 1.46 Kd / Kd of best base at the position
- AATTTCAGGTGCC — higher, 9.55 Kd / Kd of best base at the position
- AATTTCATGTACC — higher, 12.8 Kd / Kd of best base at the position
- AATTTCAGGTACG — higher, 2.98 Kd / Kd of best base at the position
- AATTTCAGGCACC — higher, 9.39 Kd / Kd of best base at the position
- AATTTCAGCTACC — higher, 15.7 Kd / Kd of best base at the position
- AATTTGAGGTACC — higher, 17.6 Kd / Kd of best base at the position
- AATTTCAGGAACC — higher, 19.3 Kd / Kd of best base at the position
- ATTTTCAGGTACC — lower, 1.63 Kd / Kd of best base at the position
- AATTACAGGTACC — lower, 1.77 Kd / Kd of best base at the position
- AATTTCAGGTACA — higher, 2.29 Kd / Kd of best base at the position
- AATTCCAGGTACC — lower, 1.28 Kd / Kd of best base at the position
- ACTTTCAGGTACC — higher, 1.87 Kd / Kd of best base at the position
- AATTTCAGGTTCC — higher, 14.1 Kd / Kd of best base at the position
- AATTTCACGTACC — higher, 11.7 Kd / Kd of best base at the position
- AATTTCGGGTACC — higher, 7.8 Kd / Kd of best base at the position
- AATTGCAGGTACC — lower, 1.37 Kd / Kd of best base at the position
- AATTTCAGTTACC — higher, 9.11 Kd / Kd of best base at the position
- AATTTCAGGTATC — higher, 2.16 Kd / Kd of best base at the position
- GATTTCAGGTACC — higher, 2.27 Kd / Kd of best base at the position
- TATTTCAGGTACC — lower, 1.83 Kd / Kd of best base at the position
- AAGTTCAGGTACC — lower, 1.72 Kd / Kd of best base at the position
- AATTTCAGGTCCC — higher, 10.1 Kd / Kd of best base at the position
- AATTTCCGGTACC — higher, 36.1 Kd / Kd of best base at the position
- AATTTCAGGTAAC — lower, 1.38 Kd / Kd of best base at the position
- AATTTTAGGTACC — higher, 4.6 Kd / Kd of best base at the position
- AATATCAGGTACC — lower, 1.65 Kd / Kd of best base at the position
- AATTTCAAGTACC — higher, 8.76 Kd / Kd of best base at the position
- AATGTCAGGTACC — lower, 1.84 Kd / Kd of best base at the position
- AATTTCAGGTACT — higher, 2.11 Kd / Kd of best base at the position
- AATTTCTGGTACC — higher, 19.2 Kd / Kd of best base at the position
- AGTTTCAGGTACC — higher, 2.05 Kd / Kd of best base at the position
- AATTTCAGGTAGC — lower, 1.01 Kd / Kd of best base at the position
- AATTTCAGATACC — higher, 12.3 Kd / Kd of best base at the position
- AAATTCAGGTACC — lower, 1.56 Kd / Kd of best base at the position

AATTTCAGGTACC showed a Kd of ~5.7 nM.
